Assay results published in PubChem BioAssay.
Calls of active or inactive are those of the source.

Key:
[1] = anti-His antibody binders, primary screen, artefact control for SMM control protein annotation, biochemical, small-molecule microarray, 635 nm fluorescence (AID 1128); settings: anti-His Alexa647 antibody binding, higher = more signal;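 also: score merges feature fluorescence with signal-to-noise for each printed compound spot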
[2] = system: Human papillomavirus type 1a E7 protein (residues 1-88); test: HPV1a E7 small-molecule binders, primary screen, biochemical, small-molecule microarray, residues 1-88, 635 nm (AID 1129); settings: small-molecule microarray binding, fluorescence 635 nm; higher = more signal
[3] = biological target: Focal adhesion kinase 1 (Homo sapiens) (UniProt Q05397); test: small-molecule microarray binders of FAK, primary screen, biochemical, 635/667 nm fluorescence, BSA, DTT (AID 1130); settings: PTK2 binding, 635 nm fluorescence, higher = more signal;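 also: composite of spot emission at 667 nm and signal to noise over triplicate slides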
[4] = system: Fibrinogen (Alexa647-labelled); test: fibrinogen binders on compound microarrays, profiling panel, artefact control for SMM control-protein annotation, biochemical, small-molecule microarray, 635/667 nm fluorescence (AID 1131); settings: fibrinogen-A647 binding fluorescence, higher = more signal;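 also: z-score merges 667 nm fluorescence with per-spot signal-to-noise over triplicate slides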
[5] = biological target: Follistatin (Homo sapiens) (UniProt P19883); test: follistatin binders on small-molecule microarrays, primary screen, biochemical, small-molecule microarray, 635/667 nm fluorescence (AID 1132); settings: FST binding, 635 nm fluorescence, higher = more signal
[6] = biological target: Fibroblast growth factor 2 (Homo sapiens) (UniProt P09038); test: FGF2 binders on small-molecule microarrays, primary screen, biochemical, small-molecule microarray, 635/667 nm fluorescence (AID 1133); settings: small-molecule microarray binding, FGF2, fluorescence 635/667; higher = more signal
[7] = mitochondrial membrane potential change in A549 cells, profiling panel, cell-based, JC-1 fluorescence, basal, 24 h, 100 nL (AID 1138); settings: higher = more signal;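 also: A549 lung adenocarcinoma cells under basal conditions with no added stimulus; test concentration not given here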
Lefty1 = Lefty1 binders on small-molecule microarrays, primary screen, biochemical, small-molecule microarray, 635/667 nm fluorescence (AID 1139); settings: small-molecule microarray binding, fluorescence 635/667; higher = more signal
[8] = system: wheat germ agglutinin (Triticum aestivum), Alexa647-labelled; test: wheat germ agglutinin binders on compound microarrays, profiling panel, artefact control for SMM control-protein annotation, biochemical, small-molecule microarray, 635/667 nm fluorescence (AID 1140); settings: WGA-A647 binding, 635 nm fluorescence, higher = more signal;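 also: score merges 667 nm feature emission with signal to noise over triplicate slides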
[9] = biological target: Luciferin 4-monooxygenase (Photinus pyralis) (UniProt P08659); test: firefly luciferase enzyme inhibitors, primary screen, biochemical, luminescence, purified enzyme, 2006 set (AID 1141); settings: SteadyGlo luminescence, 30 min, higher = more signal, called active from +8 up or from −8 down;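 also: cell-free assay with purified firefly luciferase at 100 ng per well in PBS; test concentration not given here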
Luciferin 4-monooxygenase (Photinus pyralis), sequence (P08659 whole entry, looked up): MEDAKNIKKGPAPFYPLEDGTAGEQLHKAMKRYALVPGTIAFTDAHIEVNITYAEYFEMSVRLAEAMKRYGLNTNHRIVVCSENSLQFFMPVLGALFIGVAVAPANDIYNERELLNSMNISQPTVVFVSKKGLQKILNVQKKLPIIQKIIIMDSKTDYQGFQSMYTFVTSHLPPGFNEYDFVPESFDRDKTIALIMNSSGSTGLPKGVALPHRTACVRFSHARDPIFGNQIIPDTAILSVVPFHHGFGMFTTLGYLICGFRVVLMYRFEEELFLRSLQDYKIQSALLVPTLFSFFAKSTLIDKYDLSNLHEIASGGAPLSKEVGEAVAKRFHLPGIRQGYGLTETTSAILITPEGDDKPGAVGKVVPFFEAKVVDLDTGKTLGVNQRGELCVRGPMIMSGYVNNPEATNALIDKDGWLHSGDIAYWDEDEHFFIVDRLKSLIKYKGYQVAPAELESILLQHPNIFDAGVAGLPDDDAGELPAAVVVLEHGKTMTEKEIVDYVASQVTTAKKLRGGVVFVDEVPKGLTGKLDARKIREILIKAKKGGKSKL

Follistatin (Homo sapiens), sequence (P19883 whole entry, looked up): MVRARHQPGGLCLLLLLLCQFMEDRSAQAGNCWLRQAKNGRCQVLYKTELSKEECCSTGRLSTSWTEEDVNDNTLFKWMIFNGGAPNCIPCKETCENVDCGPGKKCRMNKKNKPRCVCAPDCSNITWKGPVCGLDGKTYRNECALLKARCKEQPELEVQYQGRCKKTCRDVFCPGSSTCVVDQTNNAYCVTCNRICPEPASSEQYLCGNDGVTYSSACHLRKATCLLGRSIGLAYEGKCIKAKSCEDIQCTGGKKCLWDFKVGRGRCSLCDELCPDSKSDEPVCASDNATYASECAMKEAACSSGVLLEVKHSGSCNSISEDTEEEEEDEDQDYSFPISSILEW
Focal adhesion kinase 1 (Homo sapiens), sequence (Q05397 whole entry, looked up): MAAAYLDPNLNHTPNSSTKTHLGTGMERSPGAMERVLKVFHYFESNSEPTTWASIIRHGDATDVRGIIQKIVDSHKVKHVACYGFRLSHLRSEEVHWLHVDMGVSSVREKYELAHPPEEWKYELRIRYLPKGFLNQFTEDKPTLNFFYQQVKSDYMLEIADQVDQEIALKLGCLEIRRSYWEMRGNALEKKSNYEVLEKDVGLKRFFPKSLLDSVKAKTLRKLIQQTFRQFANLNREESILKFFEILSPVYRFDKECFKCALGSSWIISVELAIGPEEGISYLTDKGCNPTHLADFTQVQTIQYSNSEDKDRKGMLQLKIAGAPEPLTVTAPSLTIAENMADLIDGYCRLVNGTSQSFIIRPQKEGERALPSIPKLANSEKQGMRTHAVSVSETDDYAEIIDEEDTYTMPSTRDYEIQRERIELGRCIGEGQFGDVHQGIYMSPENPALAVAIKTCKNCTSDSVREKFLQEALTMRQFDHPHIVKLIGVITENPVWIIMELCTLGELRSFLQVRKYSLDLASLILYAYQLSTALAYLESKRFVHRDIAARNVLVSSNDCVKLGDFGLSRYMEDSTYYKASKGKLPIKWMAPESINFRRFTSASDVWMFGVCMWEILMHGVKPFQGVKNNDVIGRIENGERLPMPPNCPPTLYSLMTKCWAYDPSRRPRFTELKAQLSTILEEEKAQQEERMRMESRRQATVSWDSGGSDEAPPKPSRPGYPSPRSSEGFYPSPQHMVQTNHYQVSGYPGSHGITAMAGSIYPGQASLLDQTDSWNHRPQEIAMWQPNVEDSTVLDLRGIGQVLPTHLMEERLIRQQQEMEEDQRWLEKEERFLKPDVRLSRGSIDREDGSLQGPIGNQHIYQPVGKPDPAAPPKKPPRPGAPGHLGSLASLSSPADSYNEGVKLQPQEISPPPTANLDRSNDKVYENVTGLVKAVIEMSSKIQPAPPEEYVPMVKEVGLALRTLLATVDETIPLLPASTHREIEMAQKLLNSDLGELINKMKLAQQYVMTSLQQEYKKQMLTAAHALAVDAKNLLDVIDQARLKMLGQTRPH
Fibroblast growth factor 2 (Homo sapiens), sequence (P09038 whole entry, looked up): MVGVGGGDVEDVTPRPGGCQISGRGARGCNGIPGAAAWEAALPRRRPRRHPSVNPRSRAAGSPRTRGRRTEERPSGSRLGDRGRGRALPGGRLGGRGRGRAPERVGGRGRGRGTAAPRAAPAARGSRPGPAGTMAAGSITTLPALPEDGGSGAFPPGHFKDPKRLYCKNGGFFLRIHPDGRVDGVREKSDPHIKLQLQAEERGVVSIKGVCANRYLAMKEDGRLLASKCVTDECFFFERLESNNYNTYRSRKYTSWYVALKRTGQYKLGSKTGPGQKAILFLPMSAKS

| SMILES | composite z-score [1] | composite z-score [2] | composite z-score [3] | composite z-score [4] | composite z-score [5] | composite z-score [6] | z-score [7] | composite z-score (Lefty1) | composite z-score [8] | z-score [9] |
| --- | --- | --- | --- | --- | --- | --- | --- | --- | --- | --- |
| O=C(c1ccccc1)N1Cc2ccccc2[C@@H]2OC(c3ccc(OCCCO)cc3)=N[C@]2(Cc2ccccc2)C1=O | 2.33 | 1.19 | 0.319 | 0.924 | 1.32 | 1.02 | -0.411 | 0.838 | 0.765 | -0.976 (inactive) |
| COC(=O)c1c(CC[C@@H](CO)NC(=O)N[C@H](Cn2cc(Cc3ccccc3)nn2)C(C)C)oc(C(C)=O)c1C(=O)OC | 0.583 | 0.641 | -0.0225 | 0.519 | 1.29 | 1.51 | 0.0865 | 1.24 | 0.261 | -0.0001 (inactive) |
| O=C1c2ccccc2[C@](Cc2ccccc2I)(C(=O)NC2CC2)[C@H](c2ccc(CO)cc2)N1Cc1ccccc1 | -0.025 | 0.0081 | -0.186 | 0.471 | 0.885 | 1.16 | -0.194 | -0.502 | 0.322 | 0.873 (inactive) |
| C=C/C=C/[C@H]1C(=C)CN([C@@H](Cc2ccccc2)C(=O)OC)[C@@H]1[C@H](O)Cc1ccccc1 | -0.677 | -0.748 | -0.526 | -0.108 | 0.174 | -0.348 | 0.0936 | -0.426 | 0.0321 | -0.494 (inactive) |
| C=CCNC(=O)[C@H]1[C@@H]2C(=O)O[C@@H](c3ccccc3)[C@@H](c3ccccc3)N2[C@@H](c2ccc(O)cc2)[C@]12C(=O)N(C(=O)OCCOC)c1ccc(C#CCNC(N)=O)cc12 | 1.05 | 0.898 | 0.0197 | 0.0703 | 1.44 | 1.58 | -0.531 | 0.713 | 1.03 | -0.0822 (inactive) |
| CCCN1C(=O)[C@]2(CCS(=O)(=O)c3ccccc3)N=C(c3ccc(OCCCO)cc3)O[C@@H]2c2ccccc21 | 1.02 | 1.21 | 0.554 | 0.967 | 0.958 | 0.408 | 0.535 | 0.576 | 0.737 | 0.54 (inactive) |
| COCCOC(=O)N1C(=O)[C@@]2(c3cc(C#CCCO)ccc31)[C@H](c1ccc(OCCO)cc1)N1[C@H](c3ccccc3)[C@H](c3ccccc3)OC(=O)[C@H]1[C@@H]2C(=O)N1CCN(c2ncccn2)CC1 | 1.05 | 1.18 | 0.307 | 0.756 | 1.3 | 1.32 | -1.04 | 1.37 | 0.624 | -0.836 (inactive) |
| CN1C(=O)C2C=CC(C(O)c3ccccc3)N(Nc3ccccc3)C2C1=O (stereo not given) | 0.75 | 0.717 | 0.61 | -0.022 | -1.07 | -1.39 | -0.419 | -0.279 | 0.537 | -0.315 (inactive) |
| C=C(CCCC)/C(=C/C[C@@H](OC(C)=O)c1ccccc1OCCO)c1cnc2ccccc2c1 | 1.46 | 0.356 | 0.0147 | 0.143 | 1.31 | 0.908 | 0.222 | 0.736 | 0.454 | -0.754 (inactive) |
| [N-]=[N+]=NCc1ccccc1[C@H]1OC(c2ccc(OCCCO)cc2)=N[C@@]1(Cc1ccccc1)C(=O)NCc1ccccc1 | 0.517 | 1.17 | 0.365 | 0.954 | 1.13 | 0.0948 | 1.2 | -0.352 | 0.468 | -0.658 (inactive) |
| COCCCNC(=O)C1N=C(c2ccc(OCCCO)cc2)N(c2ccccc2)O1 (stereo not given) | 1.38 | 1.03 | 0.234 | 0.95 | 1.11 | 0.555 | 0.735 | 0.517 | 0.569 | -10.5 (active) |
| CC(C)(C)OC(=O)CC[C@@]1(C(=O)NCCN2CCOCC2)N=C(c2ccc(OCCCO)cc2)O[C@@H]1c1ccccc1N=[N+]=[N-] | 0.22 | 1.2 | 1.21 | 0.554 | 1.18 | -0.156 | 1.26 | -0.0836 | 0.0832 | -9.63 (active) |
| CCCCC=C[C@@H](NC(=O)Oc1cccc(C(F)(F)F)c1)c1ccccc1 | 0.291 | 1.21 | 0.0053 | 1.01 | 0.572 | 1.63 | -1.68 | -0.0322 | 1.15 | 1.52 (inactive) |
| CC(C)C[C@@H]1NC(=O)[C@@H]2C[C@H](C(=O)NCCCCCN)[C@H](c3cccc(OCCO)c3)N2C1=O | 1.19 | 1.04 | 1.13 | 0.93 | 0.555 | 0.591 | 1.18 | 0.288 | 1.13 | -1.21 (inactive) |
| C#CCNC(=O)[C@H](Cc1ccccc1)NC(=O)CCC(=O)O | -1.08 | -0.912 | -0.318 | -1.74 | -1.69 | -0.246 | -0.68 | -0.804 | -1.19 | 0.0223 (inactive) |
| O=C(NCc1ccccc1)[C@@H]1c2ccccc2C(=O)N(CC23CC4CC(CC(C4)C2)C3)[C@H]1c1ccc(CO)cc1 | 0.153 | 1.19 | 0.0304 | 0.937 | 1.17 | 1.43 | 0.705 | 0.884 | 0.31 | -0.715 (inactive) |
